Compounds without any hit were thinned out: in the full panel of roughly 83,000, 20% have a hit.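 Assay: single dose, 48 h. Readout: percent growth (0 = no net growth; negative = cell death). Active: <10.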 Values without a mark were called inactive. The source made the active and inactive calls.

Common to all, as to assay: NCI-60 one-dose screen, 48 h (100 = growth as untreated, 0 = no growth, -100 = all killed)
Common to all, as to conditions: 10 µM unless noted

In assay [1] the test system is NCI-H23 lung.
Assay [2] concerns NCI-H322M lung.
Assay [3] relates to HOP-62 NSCLC.
Assay [4] deals with NCI-H460 lung.
Assay [5] has as its system HOP-92 NSCLC.
The test system of assay [6] is NCI-H522 lung.
Assay [7] deals with A549/ATCC NSCLC.
In assay [8] the test system is 786-0 renal.
Assay [9] deals with COLO 205 colon.
The test system of assay [10] is DU-145 prostate.

In the case of `Nc1n[nH]c2ccc([C@@H]3Nc4ccc5[nH]ncc5c4[C@H]4[C@H]5CCC(C5)[C@H]43)cc12`, the growth is 31.4% in assay [1]; 42.7% in assay [2]; 35.7% in assay [3]; 3.93% (active) in assay [4]; 33.7% in assay [5]; -21.4% (active) in assay [6]. Besides, the growth in [7] was 18.5%; in assay [8] it was 24.1%; in assay [9] it was 0.265% (active); in assay [10] it was 7.74% (active).

For the compound `COc1ccc(-c2cc(=O)c3c(OC)c4ccoc4c(/C=C/C=O)c3o2)cc1`, the growth in assay [1] is 40.5%; in assay [2] it was 51.2%; in assay [3], 15.5%; in [4], 64.8%; in assay [5], 72.4%; in [6], 88.3%. Besides, the growth is 90.7% in assay [7], 82.8% in [8], 99% in assay [9] and 24.8% in [10].

`COc1ccc(-c2nc(-c3ccccc3)c(-c3ccccc3)[nH]2)cc1OC1CCCCC1`: the growth in assay [1] was 89%; in [2], 84.9%; in assay [3], 105%; in assay [4] it was 88.3%; in assay [5], 69.6%; in assay [6], 88.3%. Further, the growth is 85.5% in assay [7], 102% in assay [8], 98.1% in assay [9] and 99.7% in [10].

On to `c1ccc2cc3c(Nc4ccc(N5CCOCC5)cc4)ccnc3cc2c1`, for which the growth in [1] was 95%; in assay [2] it was 111%; in [3], 100%; in assay [4] it was 86.5%; in assay [5] it was 104%; in assay [6], 97.5%. Moreover, the growth in assay [7] is 85%; in assay [8], 91.6%; in assay [9], 106%; in assay [10] it was 97.2%.

For the compound `Cc1c(-c2noc(-c3ccc([N+](=O)[O-])cc3)n2)no[n+]1[O-]`, the growth was 86% in assay [1]; 88.4% in [2]; 86.1% in assay [3]; 103% in assay [4]; 85.2% in assay [5]; 102% in [6]. The growth was 111% in [7], 99.5% in [8], 113% in assay [9] and 99.9% in assay [10].

For the compound `Cc1nc2ccccc2c(/C=C/c2ccc(F)cc2)c1C(N)=O`, the growth was 101% in assay [1]; 110% in assay [2]; 95.2% in assay [3]; 108% in [4]; 105% in [5]; 94.3% in [6]. In addition, the growth was 97.7% in [7], 99.8% in assay [8], 114% in assay [9] and 105% in assay [10].

As for `C[n+]1c2ccccc2nc2ccc(NCCO)cc21`, the growth was 90.6% in [1]; 88.8% in [2]; 98.1% in [3]; 86.8% in assay [4]; 30.9% in [5]; 92.2% in assay [6]. Besides, the growth was 86.2% in assay [7], 80.8% in [8], 68.8% in [9] and 97.2% in assay [10].

`NCCOc1ncccc1/C=C1\c2ccccc2-c2ccc([N+](=O)[O-])cc21`: the growth in [1] is -68.1% (active); in assay [2], -23.4% (active); in assay [3], -60.1% (active); in assay [4], -46.1% (active); in [5], -39.5% (active); in [6], -20% (active). The growth in assay [7] is -58.6% (active); in assay [8] it was -85.8% (active); in [9] it was -50.5% (active); in [10], -34.4% (active).

For the compound `COc1nccc2cc3c(=O)n4c(cc5ccccc54)c(=O)n3c12`, the growth is 89.8% in assay [1]; 86.3% in [2]; 82.3% in assay [3]; 103% in assay [4]; 118% in assay [5]; 93.7% in assay [6]. Further, the growth in assay [7] is 104%; in assay [8] it was 102%; in assay [9] it was 102%; in assay [10], 111%.

`COC(=O)C1(C)CCC[C@]2(C)[C@H]3C[C@H]4C(C(C)C)=C[C@]3(CC[C@@H]12)[C@H]1[C@@H]4[C@@H](OCC#CCN2CCOCC2)CC[C@@H]1OCC#CCN1CCOCC1` (stereo not given in full): the growth in [1] was 82.6%; in assay [2], 102%; in [3], 85.3%; in assay [4], 94%; in [5], 54.9%; in assay [6], 74.4%. Also, the growth in [7] was 66.8%; in assay [8], 86.1%; in assay [9], 89.2%; in assay [10] it was 95.5%.

`COc1ccc(C2=Nn3c(NN)nnc3SC2)cc1`: the growth was 95.9% in assay [1]; 95.2% in assay [2]; 104% in assay [3]; 112% in [4]; 105% in assay [5]; 75.5% in assay [6]. Further, the growth in assay [7] is 87.2%; in assay [8] it was 104%; in assay [9] it was 108%; in [10] it was 103%.

Take `CCCCCCc1cc2cc(-c3csc(/C=C/c4ccccc4)n3)c(=O)oc2cc1O`: the growth in [1] is 54.5%; in assay [2] it was 63.9%; in assay [3] it was 34.9%; in assay [4], 17.7%; in assay [5], -3.21% (active); in assay [6] it was -30.7% (active). Further, the growth in [7] is 28.7%; in assay [8], 30.1%; in [9], -93.5% (active); in [10], 53.3%.

On to `CC/C=C\C[C@H](O)C/C=C1/C(=O)C=C[C@@H]1C/C=C\CCCC(=O)OCCS(=O)(=O)c1ccccc1`, for which the growth in [1] is 59%; in [2], 71.2%; in assay [3] it was 22.1%; in assay [4], 42%; in [5], 110%; in assay [6] it was -7.61% (active). For the same compound, the growth in [7] is 78.1%; in assay [8], 60%; in [9] it was 43.6%; in assay [10], 47.7%.

`Cc1ccc(Nc2nc(N)c3ccccc3n2)cc1Cl`: the growth is 53.8% in assay [1]; 73.5% in [2]; 89% in [3]; 56.8% in assay [4]; 54.3% in assay [5]; 41% in [6]. For the same compound, the growth was 48.1% in assay [7], 80.9% in assay [8], 54.5% in assay [9] and 45.9% in [10].

Values taken from PubChem BioAssay (NCI).
